Reference: PubChem BioAssay (NCATS)
Inconclusive results are not listed. Calls of active or inactive are those of the source. Unless noted, the call rests on the fitted dose curve; in most records, active means well fitted curve in either direction with a large enough effect (not every such curve was filed as active); inconclusive means small, poorly fitted or top-dose-only effect, or another doubt; inactive means flat fitted curve, though single readings scatter.

Tests used:
[1] = target: Lysosomal acid glucosylceramidase (Homo sapiens) (UniProt P04062); assay: Glucocerebrosidase-p2 (AID 348; in the data active means potency below about 10 µM; further: potency means the concentration at half of the fitted maximal effect); conditions: purified GBA, blue fluorogenic substrate, 40 min
Outline: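 Compounds titrated from 0.6 nM upwards against 0.2 nM enzyme in pH 5.9 citric acid/KH2PO4, taurocholate, tween-20; blue fluorogenic substrate 80 uM, 40 min room temperature, stopped and read Ex 365/Em 440 for AC50.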

[2] = AP1 Signaling Pathway (AID 357); conditions: ME-180 AP-1-bla reporter, EGF-induced, beta-lactamase ratio, 5 h; at 7.69 µM (top of the series) unless noted; further: on the % scale 0 is the no-effect control and ±100 the full control effect
Outline: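 ME-180 cells with beta-lactamase reporter under AP-1 response element, stimulated with EC50 EGF; compounds tested in titration series, 5 h at 37 °C. CCF4 substrate added 2.5 h at room temperature; 460/530 nm emission ratio gave %activity and AC50.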

[3] = NFAT Signaling Pathway (AID 444); conditions: Jurkat NFAT-bla M1, carbachol, beta-lactamase ratio, 5 h; at 7.69 µM (top of the series) unless noted;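 further: carbachol stimulus at about its EC50 of 1 µM final; on the % scale 0 is the no-effect control and ±100 the full control effect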
Outline: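 Jurkat cells with NFAT-driven β-lactamase reporter and co-expressed M1 receptor, stimulated with carbachol (final 1 uM, ~EC50), compound titration, 5 h at 37 °C. CCF4 loaded 1 h at RT; 460/530 nm ratio gave %activity and AC50.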

[4] = Stat Signaling Pathway (AID 446); conditions: ME-180 SIE beta-lactamase reporter, IL-6 stimulated, 5 h; at 7.69 µM (top of the series) unless noted;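 further: ME-180 cervical cancer cells given 40 pM IL-6 alongside compound; SIE-controlled beta-lactamase reporter measured as 460/530 nm FRET emission ratio; on the % scale 0 is the no-effect control and ±100 the full control effect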
Outline: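 Reporter line: ME-180 cervical carcinoma, SIE-beta-lactamase. Treatment: compound with 40 pM IL-6, 5 hrs, 37 C, in low-serum OPTI-MEM with 10 mM HEPES pH 7.3. Detection: 460/530 nm fluorescence.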

[5] = target: Glucocorticoid receptor (Homo sapiens) (UniProt P04150); assay: GR-GFP Redistribution (AID 450;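 active means compounds whose dose series gives a full or clear partial fitted curve of increased nuclear translocation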; further: potency means the concentration at half of the fitted maximal effect); conditions: U2OS GR-GFP nuclear translocation, laser cytometry, 2 h
[6] = target: Glucocorticoid receptor (Homo sapiens) (UniProt P04150); assay: GR-EFC Redistribution (AID 451; calls by dose curve; further: potency means the concentration at half of the fitted maximal effect); conditions: CHO-K1 GR-EFC translocation, beta-gal luminescence, 2 h
Outline: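 CHO-K1 cells expressing nuclear EA and GR-ED fragments of b-gal; compounds titrated up to 46 uM final, 2 h at 37 C. GR nuclear translocation read as complemented b-gal luminescence after 1 h RT detection.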

[7] = target: Mitogen-activated protein kinase 10 (Mus musculus) (UniProt Q61831); assay: JNK3 AlphaScreen Assay (AID 530); conditions: JNK3 lysate, c-Jun phosphorylation; series mostly up to 57.1 µM;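 further: kinase came from lysate of stimulated human HepG2 cells; signal reports phosphorylation of biotinylated GST-cJun 1-79 at Ser73 with 10 µM ATP; on the % scale 0 is the no-effect control and ±100 the full control effect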
Outline: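 qHTS format: compounds tested as titrations against IL-1beta/TNF-alpha-activated HepG2 lysate JNK3 with biotin-GST-cJun substrate and 10 uM ATP at room temperature. Loss of anti-phospho-cJun AlphaScreen signal indicates inhibition.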

[8] = Confirmation and Secondary Assay for Modulators of Hemoglobin Beta Chain Splicing at IVS2 654 locus (AID 910; active means well fitted curve in the direction sought with a large enough effect; an effect the other way counts as inactive or inconclusive;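 further: HeLa cells stably carrying EGFP split by mutant beta-globin IVS2-654 intron; % of control where 0% means no effect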); conditions: HeLa EGFP-654 splicing reporter, GFP fluorescence, 48 h; series mostly up to 38.3 µM
Outline: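 HeLa cells stably expressing EGFP interrupted by β-globin IVS2-654 intron, seeded overnight in Opti-MEM/2% FCS, then treated 2 days at 37 °C. Restored splicing read as total peak GFP intensity per well by laser scanning cytometry (488 nm excitation, 500–520 nm emission); 500 nM antisense PNA as control.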

[9] = Confirmation and Secondary Assay for Modulators of Hemoglobin Beta Chain Splicing at IVS2 705 locus (AID 930; active means well fitted curve in the direction sought with a large enough effect; an effect the other way counts as inactive or inconclusive;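 further: HeLa cells stably expressing the EGFP-705 splicing reporter; GFP fluorescence per well restored by corrected splicing of the IVS2-705 intron in EGFP; % of control where 0% means no effect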); conditions: HeLa EGFP-705 splicing reporter, GFP fluorescence, 48 h; series mostly up to 38.3 µM
Outline: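 Secondary splice-site specificity test uses HeLa expressing CMV-driven EGFP interrupted by IVS2-705; cells were treated 2 days at 37C with 500 nM antisense PNA as positive control.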

[10] = qHTS Assay for Lipid Storage Modulators (AID 1519; calls by dose curve); conditions: Drosophila S3 cells, BODIPY lipid droplet/cell ratio, laser cytometry, cells loaded with oleic acid; for activity change, negative = inhibition: at 57.5 µM (top of the series)
Outline: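 Cells seeded at 5,000 per well were treated with compounds over a concentration series and loaded with oleic acid (400 uM, as added). Lipid droplet fluorescence (488 nm excitation, 500-530 nm channel) was read by laser-scanning cytometry and normalized to 20 uM Triacsin C.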

[11] = target: 3',5'-cyclic-AMP phosphodiesterase 4B (Homo sapiens) (UniProt Q07343); assay: qHTS Assay for Inhibitors of PDE-IV (AID 607; active means well fitted activation curve with a large enough effect in the main read-out, with a control signal flat, not every such curve was filed as active; further: % of control where 0% means no effect); conditions: HEK293 ACTOne CNG channel cells, membrane potential fluorescence; series mostly up to 22.9 µM
Outline: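 Cell-based read-out of cAMP via a modified cyclic nucleotide-gated channel and membrane potential dye (535/590 nm) in HEK293 cells expressing PDE4 endogenously. Compounds tested up to 22.9 uM final; 100 uM RO 20-1724 reference.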

[12] = target: Cytochrome P450 1A2 (Homo sapiens) (UniProt P05177); assay: p450-cyp1a2 (AID 410; calls by dose curve; further: potency means the concentration at half of the fitted maximal effect); conditions: recombinant CYP1A2, luciferin-ME demethylation, luminescence; series mostly up to 57 µM
Outline: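 Human CYP1A2 (20nM) demethylated Luciferin-ME at its Km (100uM) in 100mM KPO4. After 10 min compound preincubation, NADPH regeneration ran the reaction 60 min at room temperature. Luciferin was read by luminescence, normalized to 57 uM furafylline.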

[13] = target: Cytochrome P450 3A4 (Homo sapiens) (UniProt P08684); assay: qHTS Assay for Activators of Cytochrome P450 3A4 (AID 885; active means well fitted curve in the direction sought with a large enough effect; an effect the other way counts as inactive or inconclusive; further: nearly all actives have a fitted effect of over 65% in size); conditions: recombinant CYP3A4, Luciferin-PPXE luminescence, 60 min; series mostly up to 57.1 µM
Outline: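 Signal was normalized against complete inhibition by 57 uM ketoconazole. The reaction used 20nM CYP3A4 with 25uM Luciferin-PPXE, 10-min compound preincubation and a 60-min NADPH-supported step at RT.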

[14] = qHTS Assay for Identification of Small Molecule Agonists for Hypoxia Response Element Signaling Pathway (AID 914; active means well fitted activation curve with a large enough effect in the signal ratio, with a control signal flat, not every such curve was filed as active; the % refers to the signal ratio; further: potency means the concentration at half of the fitted maximal effect); conditions: ME-180 (cervical carcinoma) HRE-bla reporter, beta-lactamase ratio, CoCl2, 17 h; activation: stronger effect = higher value
Outline: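 qHTS titration; ME-180 HRE-bla cells; EC50 CoCl2 co-treatment, 17 h at 37 degrees Celsius; CCF4 dye, ex 405nm, em 460nm and 530nm; %Activity from ratio; AC50.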

[15] = measured here: cell count channel max response
[16] = measured here: lipid channel max response

Chain of Glucocorticoid receptor (Homo sapiens) (P04150 whole entry, looked up, the tested form may be a part): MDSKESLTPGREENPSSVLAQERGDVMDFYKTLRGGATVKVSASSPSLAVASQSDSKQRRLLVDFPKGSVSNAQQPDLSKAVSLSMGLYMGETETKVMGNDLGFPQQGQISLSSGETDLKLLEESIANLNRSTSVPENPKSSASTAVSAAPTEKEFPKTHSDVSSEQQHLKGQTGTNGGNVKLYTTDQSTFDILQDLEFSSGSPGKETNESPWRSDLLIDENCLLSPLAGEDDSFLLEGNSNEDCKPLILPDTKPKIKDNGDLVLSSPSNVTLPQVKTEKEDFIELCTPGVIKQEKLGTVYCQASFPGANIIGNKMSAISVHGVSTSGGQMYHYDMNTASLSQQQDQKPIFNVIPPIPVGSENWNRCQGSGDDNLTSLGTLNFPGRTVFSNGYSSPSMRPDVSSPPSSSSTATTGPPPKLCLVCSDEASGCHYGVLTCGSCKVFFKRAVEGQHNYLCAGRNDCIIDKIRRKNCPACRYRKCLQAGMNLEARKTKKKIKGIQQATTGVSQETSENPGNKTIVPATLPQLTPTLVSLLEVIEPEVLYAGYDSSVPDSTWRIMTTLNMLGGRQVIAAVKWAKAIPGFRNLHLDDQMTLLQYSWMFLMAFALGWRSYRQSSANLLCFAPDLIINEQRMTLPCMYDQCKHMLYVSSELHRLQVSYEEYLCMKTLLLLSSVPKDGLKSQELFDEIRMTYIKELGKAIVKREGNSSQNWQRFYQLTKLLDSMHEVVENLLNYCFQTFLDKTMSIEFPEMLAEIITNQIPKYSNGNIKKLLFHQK
Chain of Lysosomal acid glucosylceramidase (Homo sapiens) (P04062 whole entry, looked up): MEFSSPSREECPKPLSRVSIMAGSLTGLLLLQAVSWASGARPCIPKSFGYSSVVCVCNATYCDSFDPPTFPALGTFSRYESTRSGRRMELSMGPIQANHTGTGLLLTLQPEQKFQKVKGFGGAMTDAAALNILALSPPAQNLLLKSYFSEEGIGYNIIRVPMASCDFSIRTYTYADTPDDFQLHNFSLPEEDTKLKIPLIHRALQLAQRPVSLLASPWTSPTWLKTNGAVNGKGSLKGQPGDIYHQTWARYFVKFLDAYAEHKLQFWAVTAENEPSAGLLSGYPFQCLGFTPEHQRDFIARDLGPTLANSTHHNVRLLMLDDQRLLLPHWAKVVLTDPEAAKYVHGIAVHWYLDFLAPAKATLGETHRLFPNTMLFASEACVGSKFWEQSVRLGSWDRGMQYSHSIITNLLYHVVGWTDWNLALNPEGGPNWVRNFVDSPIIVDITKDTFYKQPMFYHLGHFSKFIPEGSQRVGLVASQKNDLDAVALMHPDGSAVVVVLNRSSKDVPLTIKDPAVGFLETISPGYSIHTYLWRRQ
Chain of 3',5'-cyclic-AMP phosphodiesterase 4B (Homo sapiens) (Q07343 whole entry, looked up): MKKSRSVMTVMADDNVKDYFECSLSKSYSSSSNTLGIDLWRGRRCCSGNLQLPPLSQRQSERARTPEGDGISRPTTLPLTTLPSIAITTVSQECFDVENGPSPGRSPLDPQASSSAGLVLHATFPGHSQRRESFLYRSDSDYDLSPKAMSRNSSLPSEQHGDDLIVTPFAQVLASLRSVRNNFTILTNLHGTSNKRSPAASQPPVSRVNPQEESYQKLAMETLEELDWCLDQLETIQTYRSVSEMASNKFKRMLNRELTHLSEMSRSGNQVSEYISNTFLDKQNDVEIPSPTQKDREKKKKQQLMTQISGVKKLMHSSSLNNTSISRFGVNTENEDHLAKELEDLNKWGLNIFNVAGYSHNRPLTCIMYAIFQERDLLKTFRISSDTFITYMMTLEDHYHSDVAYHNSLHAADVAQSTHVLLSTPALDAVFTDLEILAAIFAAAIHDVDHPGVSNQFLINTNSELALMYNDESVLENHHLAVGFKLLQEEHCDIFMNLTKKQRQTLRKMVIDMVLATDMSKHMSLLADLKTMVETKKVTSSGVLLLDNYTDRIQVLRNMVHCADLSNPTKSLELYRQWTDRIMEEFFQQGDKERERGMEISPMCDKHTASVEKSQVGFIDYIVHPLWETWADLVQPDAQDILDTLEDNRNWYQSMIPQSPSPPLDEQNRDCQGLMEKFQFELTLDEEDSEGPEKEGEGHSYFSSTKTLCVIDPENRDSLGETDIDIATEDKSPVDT
Chain of Cytochrome P450 3A4 (Homo sapiens) (P08684 whole entry, looked up): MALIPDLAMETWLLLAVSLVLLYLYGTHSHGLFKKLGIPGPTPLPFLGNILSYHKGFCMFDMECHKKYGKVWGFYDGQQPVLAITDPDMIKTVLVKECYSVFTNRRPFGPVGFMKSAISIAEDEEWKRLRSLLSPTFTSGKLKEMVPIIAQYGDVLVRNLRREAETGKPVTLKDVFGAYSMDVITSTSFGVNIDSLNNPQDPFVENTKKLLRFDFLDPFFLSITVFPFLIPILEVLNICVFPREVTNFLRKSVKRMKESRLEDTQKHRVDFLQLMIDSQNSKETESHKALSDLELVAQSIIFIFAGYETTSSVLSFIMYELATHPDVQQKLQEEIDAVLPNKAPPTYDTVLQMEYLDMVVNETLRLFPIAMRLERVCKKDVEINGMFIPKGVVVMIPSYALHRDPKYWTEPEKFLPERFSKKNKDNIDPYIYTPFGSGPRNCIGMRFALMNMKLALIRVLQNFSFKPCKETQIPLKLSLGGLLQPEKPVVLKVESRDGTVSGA
Chain of Cytochrome P450 1A2 (Homo sapiens) (P05177 whole entry, looked up): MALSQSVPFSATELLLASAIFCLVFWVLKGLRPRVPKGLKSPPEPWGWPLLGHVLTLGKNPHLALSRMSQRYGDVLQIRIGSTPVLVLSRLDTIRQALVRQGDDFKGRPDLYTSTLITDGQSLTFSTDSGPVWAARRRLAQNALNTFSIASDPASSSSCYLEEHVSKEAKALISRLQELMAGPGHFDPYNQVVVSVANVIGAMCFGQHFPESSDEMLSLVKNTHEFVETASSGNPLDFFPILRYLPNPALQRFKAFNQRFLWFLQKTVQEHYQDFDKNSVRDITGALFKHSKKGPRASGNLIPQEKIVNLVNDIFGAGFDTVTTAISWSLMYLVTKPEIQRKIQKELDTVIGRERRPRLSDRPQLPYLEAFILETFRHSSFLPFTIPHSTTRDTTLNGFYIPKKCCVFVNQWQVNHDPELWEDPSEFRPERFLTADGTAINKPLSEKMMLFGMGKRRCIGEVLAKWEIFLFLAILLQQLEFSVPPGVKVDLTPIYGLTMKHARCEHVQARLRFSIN

c1ccc2c(N3CCNCC3)nc(-c3ccoc3)nc2c1
inactive: Potency [1] > 11.4 µM | activity change, negative = inhibition [2] 0.826% | activity change, negative = inhibition [3] -11.1% | activity, negative = inhibition [4] 28% | Potency [5] > 46 µM | Potency [6] > 46 µM | Potency [7] | Potency [8] | outcome [9] | activity change, negative = inhibition [10] 8.78%
17.6%: max response [10, 16]
9.44%: max response [10, 15]

N#CCCn1c(=O)c(CCc2ccccc2)nc2cnc(N3CCOCC3)nc21
19.8%: max response [10, 15]
inactive: Potency [1] > 11.4 µM | activity change, negative = inhibition [3] -3.78% | activity, negative = inhibition [4] 26.7% | Potency [5] > 9.22 µM | Potency [6] > 46 µM | Potency [7] | activity change, negative = inhibition [10] 4.17%
22.7%: max response [10, 16]

O=S(=O)(c1ccccc1)N1CCC2(CCN(c3ccncc3)CC2)CC1
inactive: Potency [1] > 11.4 µM | activity change, negative = inhibition [2] 2.08% | activity, negative = inhibition [4] 1.98% | Potency [6] > 46 µM | Potency [7] | Potency [11] | activity change, negative = inhibition [10] 3.52%
17%: max response [10, 16]
9.97%: max response [10, 15]

COc1ccccc1CN1CCC2(CC1)CCN(C(=O)c1cc(C(F)(F)F)cc(C(F)(F)F)c1)CC2
1.32%: max response [10, 16]
inactive: Potency [1] > 11.4 µM | activity change, negative = inhibition [2] -13.2% | activity, negative = inhibition [4] -3.31% | Potency [6] > 46 µM | Potency [7] | Potency [11] | activity change, negative = inhibition [10] 0.332%
-5.08%: max response [10, 15]

COc1ccc(C(=O)N2CCC3(CC2)CN(c2ccccn2)C3)cc1
15.9%: max response [10, 15]
29.6%: max response [10, 16]
inactive: Potency [1] > 11.4 µM | activity change, negative = inhibition [2] 3.74% | activity change, negative = inhibition [3] -14.4% | activity, negative = inhibition [4] -24.1% | Potency [6] > 46 µM | Potency [7] | Potency [11] | activity change, negative = inhibition [10] 6.8%

N#Cc1ccc(CN2CCCC3(CCN(C(=O)c4cc(C(F)(F)F)cc(C(F)(F)F)c4)CC3)C2)cc1
26.7%: max response [10, 16]
inactive: Potency [1] > 11.4 µM | activity change, negative = inhibition [2] 16.4% | activity, negative = inhibition [4] -17.3% | Potency [6] > 46 µM | Potency [7] | Potency [11] | activity change, negative = inhibition [10] 1.75%
18.7%: max response [10, 15]

COc1ccc(-c2nc3cnc(N4CCNCC4)nc3n(C3CC3)c2=O)cc1
inactive: Potency [1] > 11.4 µM | Potency [5] > 9.22 µM | Potency [6] > 46 µM | Potency [7] | Potency [11] | Potency [13] | activity change, negative = inhibition [10] 0.741%
6.87%: max response [10, 16]
4.22%: max response [10, 15]
active: Potency [12] 6.31 µM | Potency [14] 3.16 µM

COCCn1c(=O)c(-c2ccc(F)cc2)nc2cnc(Oc3ccc(OC)cc3)nc21
-27.4%: max response [10, 16]
inactive: Potency [1] > 11.4 µM | activity change, negative = inhibition [2] -14.8% | activity change, negative = inhibition [3] 0.536% | activity, negative = inhibition [4] -13.7% | Potency [5] > 9.22 µM | Potency [6] > 46 µM | Potency [7] | Potency [11] | activity change, negative = inhibition [10] -18.7%
-18.1%: max response [10, 15]
